Source: PubChem
HCV inhibitor = qHTS Assay for Inhibitors of Hepatitis C Virus (HCV); Potency, µM (series often up to 41.8 µM), for the others: at the highest dose activity change, negative = inhibition, usual class: inhibitors; actives 3.4% (n = 340,000); Huh7.5.1 HCVcc-Cre infection, luciferase reporter, 44 h; note: % is set by controls: 0 for no effect and ±100 for the full control effect
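Reporter virus HCVcc-Cre (~0.5 moi) infects cells exposed to compound; seeding density 1,000 cells/well with 4 h settling beforehand. Luminescence, 15 sec read, taken 44 h post-infection following a 15 min RT substrate incubation.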
Pf growth 48h = Primary qHTS for delayed death inhibitors of the malarial parasite plastid, 48 hour incubation; Potency, µM (series often up to 28.7 µM), for the others: top-dose activity change, negative = inhibition, hits mostly inhibitors; actives 5.9% (n = 310,000); P. falciparum luciferase growth in erythrocytes, 48 h; AID 504832, 2011; note: % is set by controls: 0 for no effect and ±100 for the full control effect
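Firefly luciferase activity from engineered P. falciparum reports growth; inhibitors lower the luminescent signal. Cultures contained 2% hematocrit erythrocytes at 0.1% final parasitemia.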
SARS PLpro yeast = qHTS of Yeast-based Assay for SARS-CoV PLP; S. cerevisiae expressing SARS-CoV PLpro, growth rescue; Potency, µM (series often up to 32.9 µM), for the others: top-dose activity, positive = growth rescue, most hits filed as activators; actives 0.19% (n = 330,000); calls by dose curve; note: 0% is about no effect; nearly all actives have a fitted effect of over 55% in size
NS1 inh = qHTS Assay for Inhibitors of Influenza NS1 Protein Function; Potency, µM (doses to about 46.1 µM), for inactives: top-dose activity, positive = more growth; actives 0.4% (n = 270,000); calls by dose curve; note: actives are rising curves; nearly all actives have a fitted effect of over 50% in size
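Recovery from NS1-induced slow growth read by OD600 in budding yeast switched to galactose assay medium (pH 6.0, -URA) at 1:100 dilution. Compound 23 nl per well; the matching strain lacking NS1 serves as control.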
Pf growth 96h = Primary qHTS for delayed death inhibitors of the malarial parasite plastid, 96 hour incubation | P. falciparum luciferase reporter growth, 96 h | Potency, µM (doses to about 28.7 µM), for inactives: at the highest dose activity change, negative = inhibition, hits mostly inhibitors | actives 6.9% (n = 320,000); note: % is set by controls: 0 for no effect and ±100 for the full control effect
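Infected RBCs, 2% Hct / 0.05% parasitemia final; luciferase-reporter P. falciparum; cpd 96 h, 37 C, 5% CO2; luciferase detection reagent; luminescence.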
AMA1-RON2 inh = qHTS for Inhibitors of AMA1-RON; Towards Development of Antimalarial Drug Lead: Primary Screen. Plasmodium falciparum AMA1 (3D7) - RON2 peptide interaction. AlphaScreen AMA1-biotinylated RON2 peptide binding. Potency, µM (top dose mostly 58.2 µM), without a hit: at the top dose activity change, negative = inhibition, actives largely listed as inhibitors. actives 0.2% (n = 360,000);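 note: 0% = vehicle wells and -100% = peptide control; nearly all actives have a fitted effect of over 45% in size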
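AMA1 (3D7) with his tag at 25 nM final met compounds first, then biotinylated RON2 peptide at 25 nM; detection used donor plus acceptor beads, 10 µg/mL apiece, read by AlphaScreen after 30 min at room temperature.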
The depositor's hits bear a star; i = inactive; ? = inconclusive; . = not tested or not shown; [ ] = dose if it differs, or a comment. Sampled rows, rich in hits. Any-hit rate of the full collection: about 12%. Unless noted, calls come from the whole dose curve; as a rule, active = well fitted curve in the direction sought with a large enough effect; inconclusive = small, poorly fitted or top-dose-only effect, or another doubt; inactive = no such curve, though single readings can be large; an effect the other way counts as inactive or inconclusive. Potency is the fitted concentration of half-maximal effect.

SMILES | HCV inhibitor | Pf growth 48h | SARS PLpro yeast | NS1 inh | Pf growth 96h | AMA1-RON2 inh
COc1ccc(C2/C=C\CN(C(=O)CC(C)(C)C)CC(=O)N2Cc2ccc(F)cc2)cc1 (stereo unspecified) | 5µM* | ? | -3% | 4% | ? | 3%
Cc1ccc(-c2ccc([C@H]3[C@@H]4C=CCC[C@@]4(C)C(=O)N3Cc3ccccc3)c(F)c2)cc1 | -14% | ? | -2% | 16% | 13µM* | -19%
COc1ccc(NC(=O)Cc2csc(NC(=O)Nc3ccccc3OC)n2)c(OC)c1 | -28% | -8% | 8% | . | 0% | -29%
COc1ccc(C(=O)NCC(C)C)c(OC)c1 | ? | ? | 5% | 1% | 9.3µM* | -22%
O=C(COC(=O)c1ccc(Cl)c(S(=O)(=O)NCc2ccccc2)c1)NC1CC1 | 0% | 5% | 0% | . | 58% | 3%[11.6 µM]
O=C(CCc1ccc(S(=O)(=O)N2CCOCC2)cc1)N1CCN(Cc2ccc3c(c2)OCO3)CC1 | ? | . | -7% | 12% | 3.3µM* | -3%
Cc1ccc(Cn2c(=N)c(C(=O)NCC3CCCO3)cc3c(=O)n4cccc(C)c4nc32)cc1 (stereo unspecified) | 11µM* | ? | -2% | 4% | ? | -11%
CCCOc1ccc(OCCCCNC(C)CC)cc1 (stereo unspecified) | ? | . | 3% | 0% | 39% | -6%
Cc1nnc(Nc2ccc(O)cc2)[nH]c1=O | 14µM* | 16% | -1% | 5% | 50% | 2%
O=C1/C(=C/C=C/c2ccccc2)Oc2c1ccc(O)c2CN1CCN(CCO)CC1 | 27% | ? | 2% | 19% | ? | -4%
COc1cc(NC(=O)c2cccnc2Sc2ccc(C)c(C)c2)cc(OC)c1OC | 0% | ? | 7% | 5% | 10µM* | 9%[11.6 µM]
COc1ccc(C(=O)O)cc1S(=O)(=O)Nc1cccc(C(F)(F)F)c1 | 4% | 35% | 3% | -2% | 6% | 0%
C=C(C)COc1ccc(-c2[nH]ncc2-c2ccc(OC)c(OC)c2)c(O)c1 | 2µM* | 1.9µM* | ? | -110% | 2.3µM* | -11%
Cc1cc(NC(=O)CSc2nnnn2-c2ccccc2C)no1 | 3% | ? | -1% | 0% | ? | 84%
Cc1c(Cl)ccc(S(=O)(=O)NCCN2CCOCC2)c1Cl | -25% | 0.13µM* | 0% | -3% | -3% | 0%
O=C(NCCc1ccc(Cl)cc1)C1CCN(S(=O)(=O)c2ccc(-n3cnnn3)cc2)CC1 | -11% | ? | 4% | -38% | ? | 15%
CCN(CC)C(=O)COc1ccc2oc(-c3ccco3)cc(=O)c2c1 | 11% | ? | -2% | -3% | ? | 6%
CC(=O)Nc1ccc(-c2ccnc3c2CC(C(=O)NCc2ccccc2)O3)cc1 (stereo unspecified) | . | . | . | . | . | -2%
CCOC(=O)N1CCN(c2nc(SC)nc3sc4c(c23)CC(C)(C)OC4)CC1 | -11% | 3.7µM* | 4% | -55% | . | -3%
COc1ccc(C2c3cc(OC)c(OC)cc3CCN2C(=O)c2cccc([N+](=O)[O-])c2)cc1OC (stereo unspecified) | -14% | ? | 1% | -14% | 9.3µM* | -20%
Clc1ccc2c(c1)-c1nnc(Br)n1-c1ccccc1S2 | -13% | 10µM* | -11% | -10% | ? | 6%
Cn1c(=O)[nH]c(=O)c2cc(C(=O)c3cc(F)ccc3O)cnc21 | 13% | 0% | -1% | 2% | 1% | 12%
O=C(COC(=O)/C=C/c1cccc(C(F)(F)F)c1)Nc1cccc(S(=O)(=O)NC2=NCCC2)c1 | . | . | . | . | . | -1%
Cc1cccc(N(C(=O)Cn2nnc3ccccc32)C(C(=O)NC(C)(C)C)c2ccsc2)c1 (stereo unspecified) | 5% | 10µM* | 6% | 4% | 3.3µM* | 8%
CCN(CC)CCNCc1cc(Cl)ccc1OCc1ccccc1F | -44% | 5.9µM* | -1% | -3% | 0% | -7%
